The supplement of paper PMC7411054

What was measured:
Assay in all cases: lowest phenotypically active concentration; higher = less potent
Settings in all cases: treatment time: 24 h
[1] = test system: A549-CANX-COX4
In short: (§1)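 After 24 h at 0.3, 1, 3 or 9 µM, with four wells per treatment, fifteen gene-edited A549, HepG2 and WPMY1 reporter lines carrying BFP, GFP and RFP/FusionRed were imaged live. Each well's live-cell features were expressed relative to solvent control wells. Deviation required ≥3 of 4 wells past the 95th percentile of control Euclidean distances, and reproducibility a median replicate Pearson correlation over the 95th percentile of non-replicates. Phenotypic activity rested on both.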

[2] = test system: A549-TP53BP1-CLTA
In short: as §1

[3] = test system: HepG2-ACTB-RAB5A
In short: as §1

[4] = test system: HepG2-TP53BP1-CLTA
In short: as §1

[5] = test system: WPMY1-CANX-COX4
In short: as §1

[6] = test system: WPMY1-TP53BP1-CLTA
In short: as §1

[7] = test system: WPMY1-TUBA1B-RELA
In short: as §1

Row | Structure (SMILES) | lowest phenotypically active concentration [1] [µM] | lowest phenotypically active concentration [2] [µM] | lowest phenotypically active concentration [3] [µM] | lowest phenotypically active concentration [4] [µM] | lowest phenotypically active concentration [5] [µM] | lowest phenotypically active concentration [6] [µM] | lowest phenotypically active concentration [7] [µM]
1 | Nc1ccn([C@@H]2O[C@H](CO)[C@@H](O)C2(F)F)c(=O)n1 [gemcitabine] | ≤ 0.3 | ≤ 0.3 | ≤ 0.3 | ≤ 0.3 | ≤ 0.3 | ≤ 0.3 | ≤ 0.3
2 | CC(C)CCN1c2nc(Nc3cc(F)c(O)c(F)c3)ncc2N(C)C(=O)C1C (configuration not stated) |  | 3 | 3 | 3 | 3 | ≤ 0.3 | 3
3 | O=c1[nH]cc(F)c(=O)[nH]1 [5-Fluorouracil] | 3 | 9 | 3 | 3 |  | 9 | 
4 | COc1ccc2c(Oc3ccc(NC(=O)c4c(C)n(CC(C)(C)O)n(-c5ccccc5)c4=O)nc3)ccnc2c1 |  |  |  | 9 |  |  | 
5 | Oc1ccc(Nc2nc(-c3ccc(Cl)cc3)cs2)cc1 | 3 | 9 |  |  | 3 | 9 | 9
6 | N#Cc1c(NC(=O)c2cccc3ccccc23)sc2c1CCCC2 | ≤ 0.3 | ≤ 0.3 | ≤ 0.3 | ≤ 0.3 | ≤ 0.3 | ≤ 0.3 | ≤ 0.3
7 | CN1C/C(=C/c2ccc(B(O)O)cc2)C(=O)/C(=C/c2ccc(B(O)O)cc2)C1 | ≤ 0.3 | ≤ 0.3 | ≤ 0.3 | 9 | 3 | 3 | 3
8 | COc1cc2ncn(-c3cc(OCc4ccccc4C(F)(F)F)c(C(N)=O)s3)c2cc1OC | 1 | 1 | ≤ 0.3 | ≤ 0.3 | 1 | 1 | ≤ 0.3
9 | Cc1ccc(S(=O)(=O)/C=C/C#N)cc1 |  |  |  |  | 9 |  | 
10 | COc1cc([C@@H]2c3cc4c(cc3[C@@H](O[C@@H]3O[C@@H]5CO[C@@H](C)O[C@H]5[C@H](O)[C@H]3O)[C@H]3COC(=O)[C@H]23)OCO4)cc(OC)c1O [etoposide] | 1 | ≤ 0.3 | 1 | ≤ 0.3 | 1 | 1 | ≤ 0.3
11 | C/C(=C/c1ccc(C(=O)O)cc1)c1ccc2c(c1)C(C)(C)CCC2(C)C |  |  |  |  | 9 | 3 | 
12 | Cc1nc(NC(=O)N2CCC[C@H]2C(N)=O)sc1-c1ccnc(C(C)(C)C(F)(F)F)c1 [alpelisib] | 3 | 9 | 1 | 9 | 3 | 3 | 9
